Results reported in PubChem BioAssay (NCI).
About 83,000 compounds went through this panel and 20% of them were active in at least one assay; those are over-represented in the sample as a whole.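 In brief: 96-well plates, 48 h treatment, single concentration, percent growth endpoint.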 Activity calls are given as the source filed them. How the source made its calls: active means growth percent below 10; inactive means the rest.

System: MDA-MB-468 breast
Assay: NCI-60 one-dose screen, 48 h (100 = growth as untreated, 0 = no growth, -100 = all killed)
Settings: 10 µM unless noted

SMILES | growth
CC(=O)c1cc(Cl)ccc1O | 97.5% (inactive)
Cc1oc(-c2ccccc2Cl)cc1C(=O)Nc1ccc(S(N)(=O)=O)cc1 | 109% (inactive)
O=S(=O)(NCCCNc1cc(-c2c(-c3cccc(O)c3)nc3sccn23)ccn1)c1cccc2ccccc12 | 38.3% (inactive)
CC[C@]12C=CCN3CC[C@]4(C(=C(C(=O)OC)C1)Nc1cc5c(cc14)[C@@H]1[C@H](O5)[C@@H](O)[C@@]4(CC)CC(C(=O)OC)=C5Nc6cc(OC)ccc6[C@@]56CCN1[C@@H]46)[C@@H]32 | -36.8% (active)
O=C1c2c(c3c4cccnc4[nH]c3c3ccc4ccccc4c23)C(=O)N1CCN1CCCCC1 | 29.4% (inactive)
COc1ccc(C(c2ccc(OCCN(C)C)cc2)c2cc3ccccc3c3ccccc23)cc1 (stereo not given) | 2.65% (active)
NC1=Nc2ccccc2N(O)N1 | 102% (inactive)
NNC(=O)c1nc(N)n(-c2ccc(S(N)(=O)=O)cc2)n1 | 108% (inactive)
COc1ccc(Sc2[nH]c(C(C)=O)c3ccccc23)cc1 | -6.04% (active)
CCCCCCCCNC(=O)C(C)C | 85.4% (inactive)
O=C(Nc1nc2ccc([N+](=O)[O-])cc2s1)Nc1ccccc1Cl | 58.5% (inactive)
Cc1c(Cl)cccc1NC(=O)c1sc2nc3c(cc2c1N)COCC3 | 17.7% (inactive)
CC1(C)C2=C(C(=O)N1Cc1ccccc1)C(c1ccco1)N(C(=O)C1CCC1)CCN2 (stereo not given) | 112% (inactive)
O=[N+]([O-])c1ccc(Cl)c(S(=O)(=O)O)c1 | 112% (inactive)
COc1cc(-c2nc(-c3nc4ccccc4[nH]3)cc3c2[nH]c2ccccc23)cc(OC)c1OC | 42.1% (inactive)
Cn1cc(-c2ccc3occ(-c4cccc(-c5ccncc5)c4)c3n2)cn1 | 4.07% (active)
COC(=O)c1c(C)nc(C)c2c1C(=O)C(Br)=C(NCCCCO)C2=O | 29.5% (inactive)
NC(=O)c1ccc[n+](Cc2ccccc2)c1 | 98.4% (inactive)
O=[N+]([O-])c1ccc2ncccc2c1Cl | -2.71% (active)
NC(CS/C(Cl)=C/Cl)C(=O)O (stereo not given) | -38.5% (active)

SMILES | growth
C#Cc1cccc(Oc2ccc(NC(=O)CCl)cc2)c1 | -7.9% [8.25 µM] (active)
COc1cc(C2Cc3ncccc3-c3[nH]c(=O)c4cccnc4c32)cc(OC)c1OC (stereo not given) | 22.8% (inactive)
COc1cc2c(c(OC)c1OC)-c1ccc(N=NC(N)=S)c(=O)cc1[C@@H](NC(C)=O)CC2 | -40.8% (active)
N[C@@H]1CCC[C@H]1NCCCCN1C(=O)c2cccc3cc([N+](=O)[O-])cc(c23)C1=O | 31.9% (inactive)
N#CC1=C(Nc2ccccc2Cl)SC(c2ccccc2O)NC1=O (stereo not given) | 122% (inactive)
Clc1ccc2c(NCCCn3ccnc3)c3oc4ccc(Cl)cc4c3nc2c1 | 31.3% (inactive)
C#CCOCC1CN(C)C(=O)O1 (stereo not given) | 118% (inactive)
Cc1cc(C)n(C(=O)CSc2nc3sc4c(c3c(=O)n2-c2ccccc2)CCCCC4)n1 | 111% (inactive)
O=C1NN(c2ccccc2)C(c2ccc3c(c2)OCO3)N2CCC[C@@H]12 (stereo not given in full) | 121% (inactive)
COC(=O)C(Cc1cn(C(C)=O)c2ccccc12)P(=O)(OC)OC (stereo not given) | 101% (inactive)
O=C(CCN1CCCC1)Nc1ccc2c(Nc3ccc(Br)cc3)c3ccccc3nc2c1 | 39.5% (inactive)
S=C(N/N=C/c1ccccn1)Nc1ccccn1 | -1.71% (active)
CN(C)CCCNc1nc2ccccc2c2c(=O)c3cc(F)ccc3sc12 | -6.97% (active)
Cc1ccc(C)c(C(O)(c2cc(C)ccc2C)C2(O)CCCCC2)c1 | 90.5% (inactive)
COc1cc(C2c3cc4c(cc3C(OC(=O)C[n+]3ccccc3)C3COC(=O)C23)OCO4)cc(OC)c1OC (stereo not given) | 5.13% (active)
Clc1ccc(/C=C/c2ccccn2)c(Cl)c1 | 29.3% (inactive)
CS(=O)(=O)c1ccc(C(=O)N/N=C/c2ccc3c(c2)OCO3)cc1 | 109% (inactive)
O=C(CN1CCN(c2cc3c(cc2F)c(=O)c(C(=O)O)cn3C2CC2)CC1)N/N=C/c1ccco1 | 104% (inactive)
NS(=O)(=O)c1ccc(Cn2c(SCC(=O)N/N=C/c3ccccc3O)nc3ccccc3c2=O)cc1 | 52% (inactive)
Cc1cc(Nc2nc(-c3cccnc3)nc3ccccc23)n[nH]1 | 26.8% (inactive)
